Reference: paper PMC10726135, “HNF4α isoforms regulate the circadian balance between carbohydrate and lipid metabolism in the liver”
In all, about 18,000 sequences were measured (“log2 normalized intensity”: median about 0.36, highest 2% from about 7.3 on). Many of the other results were omitted from the sample, so the highest values are more common in it than they were.

target: T1, HNF4alpha8 (COS-7 nuclear extract) (Homo sapiens, UniProt P41235-5 1-452); test: protein-binding microarray; COS-7 nuclear extract on double-stranded Agilent 4x180k PBM; binding buffer, salt, pH and temperature not given in the material; high values mean tight binding; settings: chain copies: 2; label: 3' end of strand 1 on the slide; dsDNA, one strand shown
T1 sequence: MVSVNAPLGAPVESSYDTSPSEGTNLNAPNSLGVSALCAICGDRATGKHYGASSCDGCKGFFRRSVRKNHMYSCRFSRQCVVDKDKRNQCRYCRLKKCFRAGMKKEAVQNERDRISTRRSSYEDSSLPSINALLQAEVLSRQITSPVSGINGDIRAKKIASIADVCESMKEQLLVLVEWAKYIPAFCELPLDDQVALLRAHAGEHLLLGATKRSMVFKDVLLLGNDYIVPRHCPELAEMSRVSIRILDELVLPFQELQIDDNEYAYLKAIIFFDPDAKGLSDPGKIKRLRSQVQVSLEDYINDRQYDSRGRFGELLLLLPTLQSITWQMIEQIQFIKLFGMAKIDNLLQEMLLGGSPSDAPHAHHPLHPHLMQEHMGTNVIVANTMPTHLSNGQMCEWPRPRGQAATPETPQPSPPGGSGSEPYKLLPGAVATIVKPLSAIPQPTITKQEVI
How it was run: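 Nuclear extracts came from COS-7 cells transiently transfected by CaPO4 with a human HNF4α isoform expression vector. They were applied to a custom Agilent SurePrint G3 4x180k array of ~60-nt oligonucleotides, made double-stranded, with ~44,000 test sequences spotted in quadruplicate. Bound HNF4α was imaged at 2-µm resolution on an Agilent G2565CA scanner. Binding signal was taken as background-corrected, normalized gProcessedSignal from Agilent software.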

Point of comparison: “GTCTAGCGCAAATGATCAAAGGTTGGTTTTGCCTAGGGAGATTAGAGTATCGGTCGA”, binding signal 4.43 log2 normalized intensity. Against it:
- ATGTACATGGACTTTGAACCAAGATATGCTGCCTAGGGAGATTAGAGTATCGGTCGA — higher, 7.68 log2 normalized intensity
- AGGTACTAAGAGATTTGAATATGTACATGGGCCTAGGGAGATTAGAGTATCGGTCGA — lower, 0.942 log2 normalized intensity
- ACACAGTACTTTGTACATGGGAATAGACATGCCTAGGGAGATTAGAGTATCGGTCGA — lower, 0.975 log2 normalized intensity
- CGGTCAGCTGCTTGACTTAGTACATGGCCTGCCTAGGGAGATTAGAGTATCGGTCGA — lower, 0.903 log2 normalized intensity
- CATGGACTTTGAACCAAGATATGCTAACATGCCTAGGGAGATTAGAGTATCGGTCGA — higher, 5.27 log2 normalized intensity
- AGATTTGAATATGTACATGGACTTTGAACCGCCTAGGGAGATTAGAGTATCGGTCGA — higher, 10.6 log2 normalized intensity
- AGTGTGTAAGTATGCTCACTGACCTCTGCCGCCTAGGGAGATTAGAGTATCGGTCGA — lower, 3.94 log2 normalized intensity
- AGGAATTCTGATCTTTGACCTCTCCAGGGTGCCTAGGGAGATTAGAGTATCGGTCGA — higher, 7.01 log2 normalized intensity
- CATCTTTGAAGAGCACAGGGTCAGCAGATCGCCTAGGGAGATTAGAGTATCGGTCGA — lower, 1.59 log2 normalized intensity
- TTCTGATCTTTGACCTCTCCAGGGTCCTTGGCCTAGGGAGATTAGAGTATCGGTCGA — higher, 5.35 log2 normalized intensity
- TAATCAGAGCAGGAATTCTGATCTTTGACCGCCTAGGGAGATTAGAGTATCGGTCGA — higher, 7.96 log2 normalized intensity
- CCACTTTGAATCAGGAGAGCATCTGAGTGTGCCTAGGGAGATTAGAGTATCGGTCGA — lower, 0.742 log2 normalized intensity
- AGAGCAGGAATTCTGATCTTTGACCTCTCCGCCTAGGGAGATTAGAGTATCGGTCGA — higher, 8.08 log2 normalized intensity
- TGTGCTAGATACTGGAGATATGTTGCTGGAGCCTAGGGAGATTAGAGTATCGGTCGA — lower, 0.67 log2 normalized intensity
- TCTAGATGGGGTTGAGCAGACTAAAGGACTGCCTAGGGAGATTAGAGTATCGGTCGA — lower, -0.482 log2 normalized intensity
- TGAGACATGAATCCATCCCACCTCACTTATGCCTAGGGAGATTAGAGTATCGGTCGA — lower, 1.12 log2 normalized intensity
- GCAAGGAATTCAACCCTTGTCACTTTCCCTGCCTAGGGAGATTAGAGTATCGGTCGA — lower, 1.82 log2 normalized intensity
- TTGGACAGGGTGACGTCATTGGAAATCCGAGCCTAGGGAGATTAGAGTATCGGTCGA — lower, 0.187 log2 normalized intensity
- AGATTCGGTGAGGGATTGTTTAGGTACAAAGCCTAGGGAGATTAGAGTATCGGTCGA — lower, 1.25 log2 normalized intensity
- AAAGTCCATATTCTTTGTTTGGATGCCAAAGCCTAGGGAGATTAGAGTATCGGTCGA — lower, 2.25 log2 normalized intensity
- TTGTTTAGGTACAAAGTCCATTGGAAGCCAGCCTAGGGAGATTAGAGTATCGGTCGA — higher, 6.42 log2 normalized intensity
- CTCTGAGATTCGGTGAGGGATTGTTTAGGTGCCTAGGGAGATTAGAGTATCGGTCGA — lower, 0.829 log2 normalized intensity
- AGGGATTGTTTAGGTACAAAGTCCATTGGAGCCTAGGGAGATTAGAGTATCGGTCGA — higher, 8.46 log2 normalized intensity
- CGGTGAGGGATTGTTTAGGTACAAAGTCCAGCCTAGGGAGATTAGAGTATCGGTCGA — higher, 8.89 log2 normalized intensity
- CCTTTGCCCTCCAAACTGAGAGATTTTTTCGCCTAGGGAGATTAGAGTATCGGTCGA — lower, 1.05 log2 normalized intensity
- GAGGTCTGGACCCTTGGCACTTTCACGATAGCCTAGGGAGATTAGAGTATCGGTCGA — lower, 1.79 log2 normalized intensity
- CAACTGACATCTGGAAATGTTTGTAGGGACGCCTAGGGAGATTAGAGTATCGGTCGA — lower, 0.67 log2 normalized intensity
- CTTTGACCCTGTTTTGTAAACTCCCTTTGAGCCTAGGGAGATTAGAGTATCGGTCGA — lower, 2.04 log2 normalized intensity
- CTGGAAATGTTTGTAGGGACTTTGACCCCTGCCTAGGGAGATTAGAGTATCGGTCGA — higher, 10.4 log2 normalized intensity
- AGCAATGTTTCTTGTCCAGGGACTTTGAACGCCTAGGGAGATTAGAGTATCGGTCGA — higher, 6.55 log2 normalized intensity
- AATGTTTGTAGGGACTTTGACCCCTAAAACGCCTAGGGAGATTAGAGTATCGGTCGA — higher, 9.59 log2 normalized intensity
- GACATCTGGAAATGTTTGTAGGGACTTTGAGCCTAGGGAGATTAGAGTATCGGTCGA — higher, 5.1 log2 normalized intensity
- CAGCTTTGAAGTGCTTCCTGTGTATTTCTTGCCTAGGGAGATTAGAGTATCGGTCGA — lower, 1.27 log2 normalized intensity
- GGACTAAGAATTGCTCAACCTGGACCTCATGCCTAGGGAGATTAGAGTATCGGTCGA — lower, 1.89 log2 normalized intensity
- TCAGGCCATTTCACCTTTGCCCTGTCAGTCGCCTAGGGAGATTAGAGTATCGGTCGA — higher, 6.79 log2 normalized intensity
- CTATGTCAGGCCATTTCACCTTTGCCCTGTGCCTAGGGAGATTAGAGTATCGGTCGA — higher, 7.53 log2 normalized intensity
- TGTCACACTGGCCTTTGCCCTCGCTGGCGGGCCTAGGGAGATTAGAGTATCGGTCGA — higher, 5.25 log2 normalized intensity
- AAGGCTGTCACACTGGCCTTTGCCCTCGCTGCCTAGGGAGATTAGAGTATCGGTCGA — higher, 5.82 log2 normalized intensity
- CACAAAAAGGCTGTCACACTTGCCCTTTGCGCCTAGGGAGATTAGAGTATCGGTCGA — higher, 5.42 log2 normalized intensity
- AAAGGCTGTCACACTTGCCCTTTGCCCTCAGCCTAGGGAGATTAGAGTATCGGTCGA — higher, 8.84 log2 normalized intensity
- ACACTTGCCCTTTGCCCTCACTGGTAGAAGGCCTAGGGAGATTAGAGTATCGGTCGA — higher, 5.8 log2 normalized intensity
- AGCCTCTATGTCAGGCCATTTCACCTTTGCGCCTAGGGAGATTAGAGTATCGGTCGA — higher, 4.57 log2 normalized intensity
- CTGTCACACTTGCCCTTTGCCCTCACTGGTGCCTAGGGAGATTAGAGTATCGGTCGA — higher, 7.78 log2 normalized intensity
